For five compounds, outcome and AC50 results are on record in PubChem BioAssay (EPA / NIEHS).

Results filed as inconclusive are left out. More than one record can exist for a structure, and the calls need not agree. Active and inactive are the calls of the source. Rule for the calls, unless noted: active = hit-call score of the fitted dose curve at least 0.9, where 1 is the maximum; inconclusive = response in the unintended direction; inactive = score below 0.9.

Assay [1] is described as follows: ATG_PPRE_CIS: Attagene CIS-FACTORIAL HepG2 Assay for human Peroxisome Proliferator-activated Response Element (PPRE) (AID 2282958; active = hit-call score of the fitted dose curve at least 0.9, where 1 is the maximum; inactive = score below 0.9). The note with it: HepG2 PPRE cis-element reporter, Attagene transcription factor profiling; actives raise or lower the signal. In short, it runs like this:
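HepG2, transient MRTU transfection (cis promoter elements, endogenous TFs). 24 h dosing. RNA → oligo(dT) RT → PCR → 6-FAM primer extension → HpaI digest → CE. Bidirectional fit vs DMSO.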

Assay [2] can be described thus: ATG_M_19_TRANS: Attagene TRANS-FACTORIAL HepG2 Assay for M19 Transcription Factor (Internal Marker) (AID 2282974). Conditions: HepG2 Attagene TRANS-FACTORIAL M19 internal marker reporter. In short, it runs like this:
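Fluorescence of 6-FAM-labelled reporter cDNA fragments, separated by capillary electrophoresis, served as the readout. These derived from HepG2 cells carrying transfected GAL4-UAS reporter units after 24 h dosing, with DMSO as negative control.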

Assay [3] addresses Oxysterols receptor LXR-alpha (Homo sapiens) (UniProt Q13133). Briefly: ATG_LXRa_TRANS: Attagene TRANS-FACTORIAL HepG2 Assay for human Liver X Receptor alpha (LXRa) (AID 2282980). Conditions: HepG2 Attagene TRANS reporter, LXRa transactivation. In short, it runs like this:
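HepG2 cells transiently transfected with GAL4-UAS reporter units for chimeric NR-Gal4 proteins, exposed to chemicals for 24 h. Reporter mRNA quantified by RT-PCR and capillary electrophoresis; gain of signal fitted relative to DMSO.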

In assay [4] the target is human Peroxisome Proliferator-activated Receptor alpha (PPARa), PPARA (gene 5465) (UniProt Q07869). Briefly: ATG_PPARa_TRANS: Attagene TRANS-FACTORIAL HepG2 Assay for human Peroxisome Proliferator-activated Receptor alpha (PPARa) (AID 2283001).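 For AC50: potency for gain of reporter signal over DMSO so agonist or activator.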 In a few lines:
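HepG2 cells transiently transfected with multiplexed GAL4-UAS reporter units and chimeric NR-Gal4 constructs were dosed for 24 h. Reporter mRNA was measured by RT-PCR with fluorescent labelling and capillary electrophoresis; gain of signal fitted against DMSO.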

Assay [5] has as its target human Peroxisome Proliferator-activated Receptor delta (PPARd), PPARD (gene 5467) (UniProt Q03181). Briefly: ATG_PPARd_TRANS: Attagene TRANS-FACTORIAL HepG2 Assay for human Peroxisome Proliferator-activated Receptor delta (PPARd) (AID 2283002). In short, it runs like this: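 Multiplexed trans-activation format: HepG2 liver cells expressing exogenous NR-Gal4 chimeras and GAL4-UAS reporters were exposed for 24 h. Reporter mRNA was detected by RT-PCR with capillary electrophoresis fluorescence; activity fitted as gain of signal relative to DMSO.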

Assay [6] deals with Peroxisome proliferator-activated receptor gamma (Homo sapiens) (UniProt P37231). Briefly: ATG_PPARg_TRANS: Attagene TRANS-FACTORIAL HepG2 Assay for human Peroxisome Proliferator-activated Receptor-gamma (PPARg) (AID 2283007). In a few lines:
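Transient transfection of HepG2 with GAL4-UAS-driven reporter units; chemical dosing 24 h; total RNA → oligo(dT) RT → PCR with reporter primers → 6-FAM primer extension → HpaI digest 2 h 37 C → capillary electrophoresis. Positive direction vs DMSO.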

Assay [7] addresses human Thyroid Receptor alpha (THRa1), THRA (gene 7067) (UniProt P10827). Briefly: ATG_THRa1_TRANS: Attagene TRANS-FACTORIAL HepG2 Assay for human Thyroid Receptor alpha (THRa1) (AID 2283014). In a few lines: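 HepG2 cells transiently transfected with chimeric NR-Gal4 and GAL4-UAS reporter units, dosed 24 h. Reporter mRNA quantified by RT-PCR, fluorescent labeling, HpaI digestion and capillary electrophoresis; gain-of-signal fit versus DMSO.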

In assay [8] the target is human Vitamin D Receptor (VDR), VDR (gene 7421) (UniProt P11473). Briefly: ATG_VDR_TRANS: Attagene TRANS-FACTORIAL HepG2 Assay for human Vitamin D Receptor (VDR) (AID 2283022). In short, it runs like this:
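HepG2 cells were transiently transfected with GAL4-UAS reporter units and a chimeric VDR-Gal4 construct, then dosed for 24 hours. Reporter mRNA was quantified by RT-PCR, fluorescent labeling, HpaI digestion and capillary electrophoresis; gain of signal analysed vs DMSO.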

Assay [9] in a line: TOX21_p53_BLA_p3_viability: Viability Assessment in the Tox21 HCT-116 p53 Agonism Beta-lactamase Assay, Phase 3 (AID 2283593).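 Note: cells exposed to compound for 16 h before reading.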 In short, it runs like this:
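HCT-116 cells (4000/well) rested 5 h at 37C, then got DMSO compounds by pin tool (217-fold dilution) for 16 h at 37C, 5% CO2. After the bla read, CellTiter-Glo was added and luminescence read at 30 min, room temperature.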

Assay [10] is described as follows: ACEA_ER_AUC_viability: ACEA Biosciences xCELLigence Real-Time Cell Analysis on Estrogen Receptor Agonism for Viability (AID 2283782).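 Note: continuous compound exposure with impedance area under curve over 80 h; hit means loss of impedance signal meaning reduced cell growth or viability.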 In short, it runs like this:
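T-47D human breast cells in phenol red-free RPMI1640 with 10% charcoal-stripped FBS were dosed with an 8-point 1:4 dilution series from 100 uM top final concentration, in duplicate. Impedance-based growth was followed for 80 h; AUC analysed versus DMSO.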

The target of assay [11] is Hypoxia-inducible factor 1-alpha (Homo sapiens) (UniProt Q16665). Briefly: ATG_HIF1a_CIS: Attagene CIS-FACTORIAL HepG2 Assay for human Hypoxia Inducible Factor 1 (HIF1A) (AID 2282951; active = hit-call score of the fitted dose curve at least 0.9, where 1 is the maximum; inactive = score below 0.9). Conditions: HepG2 Attagene cis-factorial HIF1a reporter transcription; actives raise or lower the signal. In a few lines: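 Transient MRTU transfection of human HepG2 liver cells, 24 h compound treatment, then total RNA isolation, oligo(dT) reverse transcription, PCR amplification, fluorescent labelling and capillary electrophoresis of reporter fragments. Gain or loss relative to DMSO.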
Hypoxia-inducible factor 1-alpha (Homo sapiens), sequence (Q16665 whole entry, looked up, the tested form may be a part): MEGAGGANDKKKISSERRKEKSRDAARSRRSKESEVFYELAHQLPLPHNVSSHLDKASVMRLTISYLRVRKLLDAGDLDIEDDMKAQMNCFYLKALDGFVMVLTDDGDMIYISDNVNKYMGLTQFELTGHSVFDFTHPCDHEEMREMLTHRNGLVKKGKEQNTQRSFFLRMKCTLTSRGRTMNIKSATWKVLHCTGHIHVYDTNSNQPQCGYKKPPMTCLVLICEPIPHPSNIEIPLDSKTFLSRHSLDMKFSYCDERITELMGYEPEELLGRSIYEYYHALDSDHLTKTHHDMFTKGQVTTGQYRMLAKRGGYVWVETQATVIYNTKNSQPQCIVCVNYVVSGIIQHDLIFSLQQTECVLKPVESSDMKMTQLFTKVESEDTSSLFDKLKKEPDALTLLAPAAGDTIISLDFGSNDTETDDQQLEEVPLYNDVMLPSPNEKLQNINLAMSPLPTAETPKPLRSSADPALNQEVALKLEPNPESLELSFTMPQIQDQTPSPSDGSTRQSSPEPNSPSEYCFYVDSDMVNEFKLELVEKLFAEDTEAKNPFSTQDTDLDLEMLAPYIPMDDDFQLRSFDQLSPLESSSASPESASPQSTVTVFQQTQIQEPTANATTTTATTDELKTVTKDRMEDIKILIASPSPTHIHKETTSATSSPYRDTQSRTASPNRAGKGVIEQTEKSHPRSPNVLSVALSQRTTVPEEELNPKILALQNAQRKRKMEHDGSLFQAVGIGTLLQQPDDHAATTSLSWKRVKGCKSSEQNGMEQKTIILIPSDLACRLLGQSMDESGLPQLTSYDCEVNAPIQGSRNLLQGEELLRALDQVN

Assay [12] concerns the target Nuclear receptor subfamily 1 group I member 3 (Homo sapiens) (UniProt Q14994). Briefly: ATG_CAR_TRANS: Attagene TRANS-FACTORIAL HepG2 Assay for human Constitutive Androstane Receptor (CAR) (AID 2282969).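 Note: activators raise reporter mRNA above DMSO so AC50 marks induction.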 Conditions: HepG2 Attagene TRANS-FACTORIAL CAR reporter. In short, it runs like this:
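HepG2 cells transiently transfected with multiplexed GAL4-UAS reporter units expressing chimeric NR-Gal4 proteins; compound exposure 24 h. Reporter mRNA measured by RT-PCR, 6-FAM labelling, HpaI digestion and capillary electrophoresis; gain-of-signal fitted against DMSO baseline.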

Assay [13] can be described thus: ATG_GAL4_TRANS: Attagene TRANS-FACTORIAL HepG2 Assay for GAL4 (Internal Marker) (AID 2282976). Conditions: HepG2 Attagene TRANS GAL4 internal marker reporter. In short, it runs like this: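 Background-control readout: GAL4-UAS reporter transcript in transiently transfected HepG2 cells after 24 h compound exposure. Measured by RT-PCR, 6-FAM primer extension, HpaI digest and capillary electrophoresis; gain-of-signal fit versus DMSO.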

The target in assay [14] is human RAR-related Orphan Receptor beta (RORb), RORB (gene 6096) (UniProt Q92753). Briefly: ATG_RORb_TRANS: Attagene TRANS-FACTORIAL HepG2 Assay for human RAR-related Orphan Receptor beta (RORb) (AID 2283010). In short, it runs like this: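 HepG2 cells were transiently transfected with multiplexed GAL4-UAS reporter units expressing chimeric nuclear receptor–GAL4 proteins, then dosed for 24 h. Reporter mRNA was quantified by RT-PCR with fluorescent labelling and capillary electrophoresis; gain of signal was fitted relative to DMSO.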
human RAR-related Orphan Receptor beta (RORb), RORB (gene 6096), sequence (Q92753 whole entry, looked up, the tested form may be a part): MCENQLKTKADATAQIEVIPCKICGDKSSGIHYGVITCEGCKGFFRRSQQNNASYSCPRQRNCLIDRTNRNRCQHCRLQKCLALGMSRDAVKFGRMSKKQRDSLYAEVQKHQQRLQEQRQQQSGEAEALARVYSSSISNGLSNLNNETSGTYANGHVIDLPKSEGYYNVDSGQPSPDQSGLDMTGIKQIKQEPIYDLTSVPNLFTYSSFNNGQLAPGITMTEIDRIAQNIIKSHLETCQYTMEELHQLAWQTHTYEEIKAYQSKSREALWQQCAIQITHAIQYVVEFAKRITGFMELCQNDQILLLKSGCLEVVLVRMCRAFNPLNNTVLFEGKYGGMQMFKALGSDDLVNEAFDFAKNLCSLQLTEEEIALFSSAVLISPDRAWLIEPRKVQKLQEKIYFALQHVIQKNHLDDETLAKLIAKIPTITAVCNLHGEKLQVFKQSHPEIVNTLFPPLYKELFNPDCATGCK

Assay [15] has as its target Bile acid receptor (Homo sapiens) (UniProt Q96RI1). Briefly: ATG_IR1_CIS: Attagene CIS-FACTORIAL HepG2 Assay for human Nuclear Receptor Subfamily 1 Group H Member 4 (NR1H4), IR1 submotif (AID 2282946; active = hit-call score of the fitted dose curve at least 0.9, where 1 is the maximum; inactive = score below 0.9). Conditions: IR1 reporter transcription, actives raise or lower the signal. In a few lines: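 Transient MRTU transfection, HepG2; 24 h dosing; RNA → RT-PCR → 6-FAM primer extension → HpaI digest → capillary electrophoresis fluorescence. Gain/loss of signal fitted relative to DMSO.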

Assay [16] has as its target Glucocorticoid receptor (Homo sapiens) (UniProt P04150). Briefly: ATG_GR_TRANS: Attagene TRANS-FACTORIAL HepG2 Assay for human Glucocorticoid Receptor (GR) (AID 2282978).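 Note: activators score as hits since higher reporter transcript over DMSO is fitted.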 The note with it: HepG2 Attagene TRANS GR reporter, mRNA transcription. In short, it runs like this: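 Fluorescent capillary-electrophoresis quantitation of reporter mRNA is the readout, taken 24 h after dosing human HepG2 cells carrying transiently transfected GAL4-UAS reporter units activated by chimeric NR-GAL4 fusions; activity scored as induction over DMSO.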

Assay [17] deals with Bile acid receptor (Homo sapiens) (UniProt Q96RI1). Briefly: ATG_FXR_TRANS: Attagene TRANS-FACTORIAL HepG2 Assay for Farnesoid X Receptor (FXR) (AID 2282979).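 Note: hits raise reporter mRNA above DMSO so AC50 marks FXR activation.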 Conditions: HepG2 Attagene TRANS FXR-GAL4 reporter transcription. In a few lines: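 HepG2 cells were transiently transfected with GAL4-UAS reporters driven by chimeric NR-Gal4 proteins and dosed for 24 h. Reporter mRNA was quantified by RT-PCR, fluorescent labelling, HpaI digestion and capillary electrophoresis, with gain of signal scored versus DMSO.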
Bile acid receptor (Homo sapiens), sequence (Q96RI1 whole entry, looked up, the tested form may be a part): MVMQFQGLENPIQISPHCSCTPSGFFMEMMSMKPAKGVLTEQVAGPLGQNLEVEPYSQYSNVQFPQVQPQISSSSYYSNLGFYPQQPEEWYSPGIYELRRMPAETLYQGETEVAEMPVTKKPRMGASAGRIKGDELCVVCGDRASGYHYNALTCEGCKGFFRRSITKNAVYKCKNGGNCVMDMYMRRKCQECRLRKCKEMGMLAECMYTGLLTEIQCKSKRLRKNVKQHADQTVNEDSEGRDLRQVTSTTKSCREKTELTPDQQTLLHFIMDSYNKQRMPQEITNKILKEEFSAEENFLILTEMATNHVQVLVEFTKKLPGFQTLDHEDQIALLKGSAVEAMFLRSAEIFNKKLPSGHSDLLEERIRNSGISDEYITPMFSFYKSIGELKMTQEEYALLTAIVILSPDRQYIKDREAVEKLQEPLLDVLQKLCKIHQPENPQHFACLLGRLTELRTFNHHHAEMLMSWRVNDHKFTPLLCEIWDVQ

For assay [18], the target named is Nuclear receptor subfamily 4 group A member 2 (Homo sapiens) (UniProt P43354). Briefly: ATG_NURR1_TRANS: Attagene TRANS-FACTORIAL HepG2 Assay for human Nuclear Receptor Related Protein 1 (NURR1) (AID 2282985). Conditions: HepG2 Attagene TRANS reporter, mRNA readout. In a few lines: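 HepG2 cells transiently transfected with GAL4-UAS reporter units and chimeric NR-Gal4 constructs; chemical exposure 24 h. Reporter mRNA quantified by RT-PCR, fluorescent labelling and capillary electrophoresis; gain of signal fitted relative to DMSO baseline.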

For assay [19], the target named is human RAR-related Orphan Receptor gamma (RORg), RORC (gene 6097) (UniProt P51449). Briefly: ATG_RORg_TRANS: Attagene TRANS-FACTORIAL HepG2 Assay for human RAR-related Orphan Receptor gamma (RORg) (AID 2283011). In short, it runs like this: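 HepG2 cells transiently transfected with GAL4-UAS reporter units and chimeric RORg-Gal4 construct; after 24 h chemical exposure, reporter mRNA measured by RT-PCR with fluorescent capillary electrophoresis, gain of signal fitted against DMSO.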

Assay [20] can be described thus: TOX21_p53_BLA_p4_viability: Viability Assessment in the Tox21 HCT-116 p53 Agonism Beta-lactamase Assay, Phase 4 (AID 2283597).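 Note: hits lower the luminescence signal meaning cytotoxicity.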 In short, it runs like this:
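HCT-116 p53-bla cells, 4000/well, dosed after 5 h attachment and incubated 16 h at 37 °C, 5% CO2. Viability from CellTiter-Glo ATP luminescence after 30 min at room temperature, taken after the beta-lactamase read; loss of signal indicates cytotoxicity.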

Peroxisome proliferator-activated receptor gamma (Homo sapiens), sequence (P37231 whole entry, looked up, the tested form may be a part): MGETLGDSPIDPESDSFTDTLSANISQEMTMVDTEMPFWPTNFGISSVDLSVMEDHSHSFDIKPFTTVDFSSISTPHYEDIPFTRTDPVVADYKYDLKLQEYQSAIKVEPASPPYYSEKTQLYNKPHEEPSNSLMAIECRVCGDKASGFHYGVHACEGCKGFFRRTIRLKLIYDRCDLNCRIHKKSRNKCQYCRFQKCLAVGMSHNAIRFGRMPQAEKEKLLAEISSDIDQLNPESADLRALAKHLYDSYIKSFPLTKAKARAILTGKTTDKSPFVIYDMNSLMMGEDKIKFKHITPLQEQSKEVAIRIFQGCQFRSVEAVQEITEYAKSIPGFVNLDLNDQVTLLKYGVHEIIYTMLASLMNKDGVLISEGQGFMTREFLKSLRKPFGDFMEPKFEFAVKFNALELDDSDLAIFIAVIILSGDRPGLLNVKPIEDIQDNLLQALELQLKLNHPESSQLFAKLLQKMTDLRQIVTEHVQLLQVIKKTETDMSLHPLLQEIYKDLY
human Thyroid Receptor alpha (THRa1), THRA (gene 7067), sequence (P10827 whole entry, looked up, the tested form may be a part): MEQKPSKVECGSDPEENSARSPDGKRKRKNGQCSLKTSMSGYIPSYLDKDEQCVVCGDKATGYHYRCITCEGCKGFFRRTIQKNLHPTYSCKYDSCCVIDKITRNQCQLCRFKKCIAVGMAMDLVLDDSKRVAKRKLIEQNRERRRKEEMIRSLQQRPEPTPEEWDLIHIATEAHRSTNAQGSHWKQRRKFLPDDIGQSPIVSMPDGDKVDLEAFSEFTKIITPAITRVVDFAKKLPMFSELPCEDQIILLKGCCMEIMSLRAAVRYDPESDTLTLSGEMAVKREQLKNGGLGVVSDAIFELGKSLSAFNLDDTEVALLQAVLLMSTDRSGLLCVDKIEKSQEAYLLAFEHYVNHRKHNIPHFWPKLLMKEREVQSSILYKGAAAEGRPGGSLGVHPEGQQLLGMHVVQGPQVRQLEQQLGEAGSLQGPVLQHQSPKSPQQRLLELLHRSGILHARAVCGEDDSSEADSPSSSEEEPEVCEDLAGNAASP
human Peroxisome Proliferator-activated Receptor delta (PPARd), PPARD (gene 5467), sequence (Q03181 whole entry, looked up, the tested form may be a part): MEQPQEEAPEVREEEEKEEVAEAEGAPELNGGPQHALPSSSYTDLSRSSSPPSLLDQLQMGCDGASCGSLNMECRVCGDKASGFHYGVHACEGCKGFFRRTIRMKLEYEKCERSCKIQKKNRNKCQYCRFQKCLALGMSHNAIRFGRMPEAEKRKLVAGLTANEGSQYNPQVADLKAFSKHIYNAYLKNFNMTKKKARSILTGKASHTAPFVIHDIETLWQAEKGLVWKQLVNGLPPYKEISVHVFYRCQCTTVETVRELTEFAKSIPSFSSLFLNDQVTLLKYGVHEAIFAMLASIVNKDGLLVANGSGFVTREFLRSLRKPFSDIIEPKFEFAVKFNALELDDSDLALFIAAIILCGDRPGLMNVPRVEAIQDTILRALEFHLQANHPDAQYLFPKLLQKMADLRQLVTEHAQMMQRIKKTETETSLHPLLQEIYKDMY
human Vitamin D Receptor (VDR), VDR (gene 7421), sequence (P11473 whole entry, looked up, the tested form may be a part): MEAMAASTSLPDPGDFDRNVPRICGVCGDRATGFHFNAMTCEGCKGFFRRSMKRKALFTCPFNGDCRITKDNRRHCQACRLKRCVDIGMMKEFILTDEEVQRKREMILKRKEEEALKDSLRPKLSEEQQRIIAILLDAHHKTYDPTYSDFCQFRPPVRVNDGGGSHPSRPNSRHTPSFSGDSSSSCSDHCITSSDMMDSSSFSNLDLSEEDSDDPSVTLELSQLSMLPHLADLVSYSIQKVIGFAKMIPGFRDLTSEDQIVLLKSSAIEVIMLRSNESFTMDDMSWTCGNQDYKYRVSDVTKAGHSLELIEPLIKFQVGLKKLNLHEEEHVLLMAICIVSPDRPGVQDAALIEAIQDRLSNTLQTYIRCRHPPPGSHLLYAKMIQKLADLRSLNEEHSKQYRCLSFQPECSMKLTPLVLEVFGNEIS
human Peroxisome Proliferator-activated Receptor alpha (PPARa), PPARA (gene 5465), sequence (Q07869 whole entry, looked up, the tested form may be a part): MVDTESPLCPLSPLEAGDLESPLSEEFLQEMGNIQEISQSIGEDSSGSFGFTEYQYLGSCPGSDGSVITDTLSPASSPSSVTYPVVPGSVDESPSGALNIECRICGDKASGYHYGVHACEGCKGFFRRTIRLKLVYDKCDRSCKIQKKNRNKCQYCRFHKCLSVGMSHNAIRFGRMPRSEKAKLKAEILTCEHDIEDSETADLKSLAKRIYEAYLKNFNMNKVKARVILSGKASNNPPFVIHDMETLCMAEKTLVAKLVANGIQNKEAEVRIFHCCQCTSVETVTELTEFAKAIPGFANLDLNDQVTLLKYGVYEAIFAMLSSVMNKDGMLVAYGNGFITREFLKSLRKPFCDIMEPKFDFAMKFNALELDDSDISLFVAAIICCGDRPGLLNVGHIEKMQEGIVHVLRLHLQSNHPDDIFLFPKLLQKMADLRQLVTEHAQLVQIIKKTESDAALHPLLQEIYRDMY
Oxysterols receptor LXR-alpha (Homo sapiens), sequence (Q13133 whole entry, looked up, the tested form may be a part): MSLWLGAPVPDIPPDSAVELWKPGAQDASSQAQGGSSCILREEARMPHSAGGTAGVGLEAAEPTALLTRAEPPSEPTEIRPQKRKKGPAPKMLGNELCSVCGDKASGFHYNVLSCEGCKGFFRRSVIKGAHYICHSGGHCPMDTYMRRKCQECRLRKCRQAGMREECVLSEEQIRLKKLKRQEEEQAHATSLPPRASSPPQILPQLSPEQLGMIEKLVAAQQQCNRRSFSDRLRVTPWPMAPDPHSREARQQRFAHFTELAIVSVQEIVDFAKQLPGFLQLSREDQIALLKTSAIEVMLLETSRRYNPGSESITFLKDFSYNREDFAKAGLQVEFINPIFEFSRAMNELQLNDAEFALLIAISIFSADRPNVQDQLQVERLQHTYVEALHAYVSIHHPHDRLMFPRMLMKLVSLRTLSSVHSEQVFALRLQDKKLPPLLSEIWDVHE
Nuclear receptor subfamily 1 group I member 3 (Homo sapiens), sequence (Q14994 whole entry, looked up, the tested form may be a part): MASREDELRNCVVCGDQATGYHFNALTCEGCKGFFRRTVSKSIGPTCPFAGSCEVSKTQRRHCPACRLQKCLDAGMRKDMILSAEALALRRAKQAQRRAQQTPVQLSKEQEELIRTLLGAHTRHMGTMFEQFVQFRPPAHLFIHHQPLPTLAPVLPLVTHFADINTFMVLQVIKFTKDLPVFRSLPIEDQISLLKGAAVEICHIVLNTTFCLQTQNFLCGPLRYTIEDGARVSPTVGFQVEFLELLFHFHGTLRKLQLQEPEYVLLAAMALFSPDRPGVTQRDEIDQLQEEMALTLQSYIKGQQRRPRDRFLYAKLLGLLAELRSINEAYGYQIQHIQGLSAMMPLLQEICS

Broadly, the AC50 is the midpoint of the concentration-response curve, whichever way the signal moves. On to `CC(C)(Oc1ccc(Cl)cc1)C(=O)O`, for which the call in assay [1], in assay [2], in [3], in assay [5], in [7] and in [8] was inactive. In assay [9], the compound was classed as inactive. Moreover, the figures for the AC50 in [4], in [6] and in [10] were 29.8 µM (active), 69.3 µM (active) and 50 µM (active), respectively.
For the compound `Cc1cccnc1`, the outcome in [11], in [12], in [2], in [13], in assay [3] and in assay [6] was inactive. The result in assay [14] and in assay [7] was inactive.
`CC(C)(C)NC(=O)[C@@H]1CN(Cc2cccnc2)CCN1C[C@@H](O)C[C@@H](Cc1ccccc1)C(=O)N[C@H]1c2ccccc2C[C@H]1O`: the compound was classed as inactive in [15], in assay [11], in assay [12], in [2], in assay [17] and in assay [3]. Also, the compound was classed as inactive in assay [18], in assay [5], in [19], in assay [7], in assay [8] and in assay [9]. In addition, in assay [20], the compound was classed as inactive. In addition, the AC50 was 13.4 µM (active) in assay [16], 43 µM (active) in assay [9] and 33.2 µM (active) in assay [20].
For `C[Si](C)(C)O[Si](C)(C)O[Si](C)(C)C`, the outcome in assay [11], in assay [1], in assay [2], in assay [3], in assay [4] and in [5] was inactive. Further, the result in assay [6], in [8] and in assay [9] was inactive.
Regarding `C1=CCC=C1`, the result in assay [11], in [13], in [4] and in assay [7] was inactive.
